Bioassay records as filed in PubChem BioAssay.
Shown is part of a subset that was picked to be rich in hits.
miR-122 inh = miR-122 sensor activation | AID 623901 | 340,000 tested, 0.14% active | activation, % at 12.5 µM | Huh7 psiCHECK-miR122 Renilla luciferase sensor, 48 h;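 active = mean activation of 30% or more, with every replicate also reaching 30%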;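 also: 0% = median of neutral control wells and 100% = median of positive control wells; higher luciferase signal means stronger suppression of miR-122 activity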
Numbers without * were called inactive.

SMILES | miR-122 inh
CC(C)NC(=O)N(C)C[C@H]1Oc2cc(C3=CCCCC3)ccc2S(=O)(=O)N([C@@H](C)CO)C[C@H]1C | 6
COCC(=O)Nc1ccc2c(c1)C(=O)N(C)[C@@H]1CC[C@H](CC(=O)NCCCN(C)C)O[C@H]1CO2 | 45*
CCCNC(=O)N(C)C[C@H]1Oc2cc(-c3ccccc3)ccc2S(=O)(=O)N([C@H](C)CO)C[C@H]1C | 1
C=CCNC(=O)c1ccccc1NC(=O)c1ccc(Cl)c(S(=O)(=O)Nc2cc(C)ccc2C)c1 | -102
COc1cccc(OCc2cc(/C=N/Nc3ccc(C(=O)O)cc3)ccc2OC)c1 | 47*
C[C@@H]1CCCCO[C@@H](CN(C)CC2CCCCC2)[C@H](C)CN([C@@H](C)CO)C(=O)c2cc(NC(=O)Nc3cccc4ccccc34)ccc2O1 | 31*
COCC#Cc1ccc2c(c1)O[C@@H](CN(C)C(=O)C1CCCCC1)[C@@H](C)CN([C@H](C)CO)S2(=O)=O | -3
C[C@H](CO)N1C[C@H](C)[C@H](CN(C)C)Oc2cc(-c3ccc(C(=O)N(C)C)cc3)ccc2S1(=O)=O | 2
CCNC(=O)C[C@H]1CC[C@H]2[C@@H](COc3ccc(NC(=O)c4ccccc4)cc3C(=O)N2C)O1 | 50*
C[C@H](CO)N1C[C@H](C)[C@@H](CN(C)C(=O)c2ccccn2)Oc2ncc(-c3cccc(F)c3)cc2C1=O | -6
COc1cccc(C2NC(=S)NC(C)=C2C(=O)c2ccccc2)c1OC (stereo unspecified) | -147
CCC(=O)N(C)C[C@H]1Oc2cc(C#Cc3cccnc3)ccc2S(=O)(=O)N([C@@H](C)CO)C[C@H]1C | -16
C[C@@H]1CN([C@@H](C)CO)S(=O)(=O)c2ccc(Br)cc2O[C@@H]1CN(C)CC1CCOCC1 | 6
C[C@H](CO)N1C[C@H](C)[C@H](CN(C)Cc2cccc(F)c2)Oc2cc(C#Cc3ccccn3)ccc2S1(=O)=O | 7
CC(=O)N(C)C[C@H]1Oc2cc(C#Cc3ccc(F)cc3)ccc2S(=O)(=O)N([C@H](C)CO)C[C@H]1C | 37*
C[C@H]1CN([C@@H](C)CO)S(=O)(=O)c2ccc(C#Cc3ccc(F)cc3)cc2O[C@@H]1CN(C)S(=O)(=O)c1cn(C)cn1 | -44
COc1ccc(/C=C/C(=O)c2ccc[nH]2)c(OC)c1OC | 32*
CO[C@H]1CN(C)C(=O)c2cc(NC(C)=O)ccc2OC[C@H](C)N(C(=O)c2ccccc2)C[C@@H]1C | 1
CO[C@@H]1CN(C)C(=O)c2cc(NC(=O)c3ccc(F)cc3)ccc2OC[C@@H](C)N(C)C[C@@H]1C | -1
C[C@H]1CN([C@@H](C)CO)C(=O)c2cc(-c3ccc(F)cc3)cnc2O[C@@H]1CN(C)C(=O)c1cccnc1 | 10
C[C@@H]1CN([C@H](C)CO)C(=O)c2cc(/C=C/c3ccccc3)cnc2O[C@H]1CN(C)C(=O)c1cccc(F)c1 | -14
CCCCOc1ccc(S(=O)(=O)Nc2ccc(NC(C)=O)cc2)cc1 | -205
Cc1ccc(-c2cnc3c(c2)C(=O)N([C@@H](C)CO)C[C@H](C)[C@@H](CN(C)C(=O)c2ccncc2)O3)cc1 | 0
Cc1noc(C)c1NC(=O)N(C)C[C@H]1Oc2ncc(C#CCC(C)C)cc2C(=O)N([C@@H](C)CO)C[C@H]1C | 6
Cc1noc(C)c1NC(=O)N(C)C[C@H]1Oc2cc(C#CCC(C)C)ccc2S(=O)(=O)N([C@@H](C)CO)C[C@@H]1C | -37
SMILES | miR-122 inh
O=C(Nc1ccccc1)N1C[C@H]2[C@@H](c3ccccc31)[C@@H](CO)N2C(=O)c1ccccn1 | -132
C[C@H](O)C#Cc1cnc2c(c1)C(=O)N([C@H](C)CO)C[C@@H](C)[C@H](CN(C)Cc1cncnc1)O2 | -1
C[C@H](CO)N1C[C@H](C)[C@@H](CN(C)Cc2ccc(C(F)(F)F)cc2)Oc2c(cccc2N(C)C)C1=O | -98
C[C@H]1CN([C@@H](C)CO)C(=O)c2cc(Br)cnc2O[C@@H]1CN(C)Cc1ccc2c(c1)OCO2 | 9
C[C@H](CO)N1C[C@H](C)[C@@H](CN(C)Cc2ccncc2)Oc2ncc(-c3cccc(F)c3)cc2C1=O | -3
COCC(=O)N(C)C[C@H]1Oc2cc(C#Cc3cccnc3)ccc2S(=O)(=O)N([C@@H](C)CO)C[C@H]1C | 59*
O=C(C1CCCCC1)N1[C@H](CO)[C@@H]2c3ccccc3N(S(=O)(=O)c3ccccc3)C[C@@H]21 | -96
CN1C(=O)c2cc(NC(=O)Cc3ccccc3)ccc2OC[C@@H]2O[C@H](CC(=O)NCc3ccc(Cl)cc3)CC[C@@H]21 | -293
CCCC#Cc1cnc2c(c1)C(=O)N([C@H](C)CO)C[C@H](C)[C@H](CN(C)Cc1ccccc1F)O2 | -96
COc1ccccc1-c1ccc2c(c1)O[C@H](CN(C)S(=O)(=O)c1ccccc1)[C@@H](C)CN([C@@H](C)CO)S2(=O)=O | -45
O=C(NC1CCCC1)C(c1ccccc1)N(Cc1ccc2c(c1)OCO2)C(=O)Cc1cccs1 (stereo unspecified) | -90
